The list is not random: actives were taken first. Their share in the collection is about 2.3%.
USP1 inh: Inhibitors of USP1/UAF1: Primary Screen; Ubiquitin carboxyl-terminal hydrolase 1 (Homo sapiens), O94782; recombinant USP1/UAF1, Ub-Rhodamine cleavage fluorescence; Potency, µM (highest dose often 57.1 µM), for inactives: top-dose activity change, negative = inhibition, actives largely listed as inhibitors; hit rate 0.23% among 390,000; also: potency is read from the fitted curve at half-maximal effect; nearly all actives have a fitted effect of over 60% in size
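1 nM enzyme complex + cpd, 15 min RT; start with Ub-Rho 150nM final; kinetic fluorescence ex 480/em 540, 6 reads q60 s. Buffer 50mM HEPES pH 7.8, 0.5mM EDTA, 0.1 mg/ml BSA, 1mM TCEP, 0.01% Tween-20.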
Tau fluor cs: Counterscreen qHTS for Inhibitors of Tau Fibril Formation, Fluorescence Polarization | tau K18 P301L Alexa594 fluorescence, heparin fibrillization | Potency, µM (highest dose often 57.7 µM), inactives show at the top dose activity change, negative = decrease | hit rate 0.93% among 280,000; also: potency is read from the fitted curve at half-maximal effect; nearly all actives have a fitted effect of over 55% in size
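Human tau K18 P301L (15 uM unlabeled, 0.24 uM Alexa 594-labeled) in 100 mM sodium acetate pH 7 with 20 uM heparin, 6 hr at 37 C. ThT 30 uM added, 1 hr ambient; Alexa 594 FP and total fluorescence read at 555/632 nm.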
Tau fibril ThT: qHTS for Inhibitors of Tau Fibril Formation, Thioflavin T Binding; recombinant tau K18 P301L (four-repeat tau fragment), heparin-induced fibrillization, ThT fluorescence; Potency, µM (doses to about 57.4 µM), for the others: at the top dose activity, negative = inhibition, hits mostly inhibitors; hit rate 2.1% among 270,000; also: potency is read from the fitted curve at half-maximal effect; nearly all actives have a fitted effect of over 55% in size
Target sequence (P10636 561-689 P618L limits assumed): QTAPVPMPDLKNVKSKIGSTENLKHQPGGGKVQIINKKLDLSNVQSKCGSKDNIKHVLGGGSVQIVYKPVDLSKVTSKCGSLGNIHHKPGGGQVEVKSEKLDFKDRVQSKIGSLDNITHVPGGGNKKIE
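Recombinant human tau K18 fragment […] carrying P301L, 15 uM unlabeled plus 0.24 uM Alexa 594-labeled, was fibrillized with 20 uM heparin in 100 mM sodium acetate pH 7 for 6 hr at 37 C; 30 uM ThT fluorescence read after 1 hr.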
Coupling enz: qHTS Assay for Inhibitors of Fructose-1,6-bisphosphate Aldolase from Giardia Lamblia: Coupling assay counterscreen; coupling enzyme system counterscreen, AmpLite Red fluorescence; activity change, negative = inhibition, % at 58.2 µM, hits read low; hit rate 0.67% among 290,000; in the data active = activity change below about -30%
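First, compound is pin-transferred into glyceraldehyde-3-phosphate coupling-enzyme reagent at 57.5 uM final and held 10 min at RT. Next, substrate, coupling system and AmpLite Red are added. After 20 min RT, fluorescence (525/598 nm) is read.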
Tau FP inhib: qHTS for Inhibitors of Tau Fibril Formation, Fluorescence Polarization | Microtubule-associated protein tau (Homo sapiens), P10636 | K18 P301L tau heparin fibrillization, Alexa594 FP, 6 h | Potency, µM (top dose mostly 57.7 µM), inactives show at the top dose activity, negative = inhibition, usual class: inhibitors | hit rate 0.39% among 280,000; also: potency is read from the fitted curve at half-maximal effect; nearly all actives have a fitted effect of over 55% in size
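Read-out: fluorescence polarization of Alexa 594-labeled tau (0.24 uM), 555 nm excitation, 632 nm emission. Mixtures held 15 uM unlabeled K18 P301L, compound and 20 uM heparin, pH 7 acetate buffer, incubated 6 hr at 37 C.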
* hit, by the source's call; ? = inconclusive; · = no result given; [ ] = another dose, or the depositor's remark. Unless noted, calls follow the shape of the dose curve; as a rule, active = well fitted curve in the direction sought with a large enough effect; inconclusive = small, poorly fitted or top-dose-only effect, or another doubt; inactive = no such curve, though single readings can be large; an effect the other way counts as inactive or inconclusive. % is scaled to controls: 0 for no effect and ±100 for the full control effect.

SMILES	USP1 inh	Tau fluor cs	Tau fibril ThT	Coupling enz	Tau FP inhib
CC1CCCC(C)N1C(=O)COC(=O)CNC(=O)c1ccc(Cl)cc1Cl (centres undefined)	-16%	·	·	·	·
CCCC(=O)NC(NC(=S)Nc1ccc(S(N)(=O)=O)cc1)C(Cl)(Cl)Cl (centres undefined)	2%	-5%	1%	0	-5%
O=C(O)COc1ccc(C(=O)c2cccs2)c(Cl)c1Cl	·	-1%	-8%	22	12%
CNc1sc(C(=O)c2ccccc2F)c(N)c1-c1nc2ccccc2s1	-29%	11µM*[quencher]	7.9µM*	-4	3%
CO[C@H]1COC(=O)CCC[C@H](C)[C@H](OC)COC(=O)C/C=C\[C@@H]1C	·	-7%[11.6 µM]	-9%[11.5 µM]	-1	4%[11.6 µM]
COC(=O)c1ccccc1N=Nc1c(N)n[nH]c1N	-21%	-13%	?	-5	8%
Cc1ccc(C)c(NC(=O)CN(C)C(=O)c2ccc(S(=O)(=O)N3CCCCCC3)cc2)c1	-15%	·	·	·	·
CNc1cc([N+](=O)[O-])ccc1OCc1ccccc1	-19%	?	11µM*	-12	-4%
COc1cc(/C=C2\C(C)=C(C#N)c3nc(N)c(C#N)c(C)c32)ccc1OCC(=O)O	-19%	?	14µM*	-12	?
Cc1ccc(S(=O)(=O)NCCc2nnc3ccc(SCC(=O)Nc4ccc(F)cc4F)nn23)cc1	-14%	-7%	-7%	·	-2%
COc1ccc(C(=O)CSc2nnc(-c3ccco3)n2C)cc1	2%	3%	-15%	0	2%
COC(=O)c1ccccc1NC1=C/C(=N\S(=O)(=O)c2ccc(C(=O)O)cc2)c2ccccc2C1=O	13µM*	·	·	-48*	·
CC(=O)Oc1c(C)cc(Cl)cc1C(=O)Nc1ccc([N+](=O)[O-])cc1Cl	-20%	?	2.8µM*	2	1%
CCCC(=O)Nc1ccc2nc(SCC(=O)Nc3ccc(N4CCOCC4)c(Cl)c3)sc2c1	-6%	14µM*[quencher]	?	-6	5%
Cc1csc(NC(=O)c2sc3nc(-c4cccs4)ccc3c2N)n1	?	?	7.9µM*	-5	13%
OCc1ccccc1N=c1ssnc1Cl	·	?	35µM*	3	?
O=C(C1=C(c2ccccc2)C(=O)c2ccccc2C1=O)c1ccccc1	?	0%	-1%	-62*	5%
COC(=O)c1cccc(NC(=O)NC(=O)c2ccccc2Cl)c1	-22%	-7%	-2%	1	-15%
CCOC(=O)c1ccc(NC(=O)CSc2nnc(CNc3ccc(OC)cc3)n2C)cc1	-8%	-28%	14µM*	-27	?
CC(=O)c1ccc(N2CCN(c3ccccc3O)CC2)c([N+](=O)[O-])c1	-13%	·	·	2	·
COc1ccc(C2CC(=O)Nc3c2c(=O)nc2c(C)cccn32)cc1 (centres undefined)	-27%	-9%	-5%	·	-8%
Cc1coc2c(C)c3oc(=O)c(CC(=O)N4CCCCC4)c(C)c3cc12	-6%	-7%	-10%	·	-3%
Cc1ccc(NC(=O)/C(C#N)=C(\N)C(Cl)(Cl)Cl)nc1	-19%	-22%	25µM*	0	?
O=C1NCC2=C1C(c1ccccc1)Nc1ccccc1N2 (centres undefined)	?	-23%	?	-41*	-12%
Cc1cc(=O)n(CC(=O)N2CCN(c3ccccc3F)CC2)c2c1c(C)nn2C	?	11%	1%	·	6%
SMILES	USP1 inh	Tau fluor cs	Tau fibril ThT	Coupling enz	Tau FP inhib
CN1c2cccc3cccc(c23)N(C)C1c1cccs1	?	?	?	-37*	2%
Cc1ccc(NCC(=O)N/N=C/c2cc(O)ccc2[N+](=O)[O-])cc1	-29%	-27%	14µM*	-10	3%
Cc1ccc(CNc2ncnc3onc(C)c23)cc1	-30%	-3%	-5%	·	4%
Cn1c(=O)c(N)c2c3c(c(Br)ccc31)C(=O)c1ccccc1-2	244%	?	14µM*	-1	-13%
Cc1n[nH]c(C)c1CN(C)C(=O)C1CCC(=O)N(CC2CCCCC2)C1 (centres undefined)	2%	·	·	·	·
O=C(Nc1ccc(Cl)c(Cl)c1)Nc1ccccc1NS(=O)(=O)c1cccs1	-14%	7.1µM*[quencher]	?	-1	14µM*
O=C(Nc1ccc(F)cc1)C1=CC(=O)N2CCN=C2S1	·	-14%	18µM*	5	?
COc1ccc(-c2cn[nH]c2-c2ccc(OCc3ccc([N+](=O)[O-])cc3)cc2O)cc1OC	-17%	7.1µM*[quencher]	?	-8	?
CCc1noc(-c2ccc(N3CCCCC3)c([N+](=O)[O-])c2)n1	-28%	-5%	6%	·	-8%
CCN(CC)CCNC(=O)CSc1nc2nc(C)c(Cc3ccccc3)c(C)n2n1	-15%	-6%	4%	·	0%
CCOC(=O)c1c(NC(=O)/C=C/C(=O)O)sc(C)c1-c1ccc(C(C)(C)C)cc1	32µM*	-6%	?	14	?
O=C(/C=C/c1cccc([N+](=O)[O-])c1)n1cnc2ccccc21	-15%	?	13µM*	1	?
Nc1[nH]ncc1N=Nc1ccc(Cl)cc1	-11%	?	10µM*	-2	8%
CC1=NN(c2ccccc2)C(=O)/C1=C\c1ccc(Oc2ccc([N+](=O)[O-])cc2[N+](=O)[O-])cc1	?	14µM*[quencher]	14µM*	-16	?
Cc1ccc2nc(-c3c[nH]c4ccccc34)c(Nc3ccc(F)cc3)n2c1	-15%	5µM*[quencher]	-11%	·	?
CN1CCN(C2=Nc3c(Cl)cc(Cl)c4cccc2c34)CC1	-20%	-13%	18µM*	-19	4%
O=[N+]([O-])c1cc(-c2ccc(/C=N\n3cnnc3)o2)cc([N+](=O)[O-])c1	-3%	·	·	0	·
CC1(C)Cc2c(sc3[nH]c(=S)n(Cc4ccco4)c(=O)c23)CO1	-22%	-26%	28µM*	11	?
Cc1nc(C)c(C(=O)Nc2nc3c(C)cccc3s2)o1	-11%	-11%	-8%	-5	-5%
O=C1Nc2ccccc2/C1=N/N=C/c1cccc(O)c1	-16%	?	11µM*	1	2%
